GLP-1R agonist: qHTS of GLP-1 Receptor Agonists; Glucagon-like peptide 1 receptor (Homo sapiens), P43220; HEK293 GLP-1R CRE-luciferase, luminescence, 4-6 h; cells express a hypersensitive GLP-1R form; Potency, µM (titrated, usually from 45.6 µM), for inactives: at the top dose activation, actives largely listed as activators; actives 0.007% (n = 380,000); note: % of control where 0% means no effect
Target sequence (P43220 whole entry, looked up): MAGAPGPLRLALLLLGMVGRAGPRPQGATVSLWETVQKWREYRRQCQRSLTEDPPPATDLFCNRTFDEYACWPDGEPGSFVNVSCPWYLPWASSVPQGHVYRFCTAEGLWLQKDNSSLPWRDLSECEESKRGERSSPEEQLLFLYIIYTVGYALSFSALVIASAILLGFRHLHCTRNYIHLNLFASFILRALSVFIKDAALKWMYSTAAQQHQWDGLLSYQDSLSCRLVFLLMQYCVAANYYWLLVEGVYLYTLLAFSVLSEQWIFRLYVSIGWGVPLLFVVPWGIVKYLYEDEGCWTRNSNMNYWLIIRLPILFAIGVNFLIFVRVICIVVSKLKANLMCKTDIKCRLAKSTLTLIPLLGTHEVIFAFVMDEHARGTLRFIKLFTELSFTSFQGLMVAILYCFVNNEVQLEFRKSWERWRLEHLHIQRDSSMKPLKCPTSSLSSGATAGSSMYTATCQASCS
HEK293 tox: qHTS of GLP-1 Receptor Inverse Agonists: Cytotox Screen | Potency, µM (doses to about 38.3 µM), for inactives: at the highest dose activity change, negative = inhibition, usual class: inhibitors | actives 0.13% (n = 410,000) | HEK293 cAMP-luciferase reporter cells, luminescence, 24 h;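 note: loss of luciferase light is scored as toxicity; % is set by controls: 0 for no effect and ±100 for the full control effect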
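Here, cytotoxicity is scored as loss of luminescence. The MLSMR collection was tested on cells seeded in medium containing 10% Nu serum, with a 24 hr compound exposure preceded by 12 hours of culture.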
RGS4 inhibitor: Inhibitors of Regulator of G Protein Signaling (RGS) 4: qHTS. Regulator of G-protein signaling 4 (Homo sapiens), P49798. Transcreener GDP fluorescence polarization, RGS4-accelerated GTP hydrolysis. Potency, µM (doses to about 114 µM), for inactives: at the top dose activity change, negative = inhibition, hits mostly inhibitors. actives 0.039% (n = 390,000); note: % is set by controls: 0 for no effect and ±100 for the full control effect; nearly all actives have a fitted effect of over 75% in size
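MLSMR compounds (23 nl, pin-transferred) preincubated 10 min at room temperature with a 500nM (2x) first reagent, then RGS4 at 900nM (2x) plus Transcreener GDP mix added; fluorescence polarization (620/688 nm) read before and after 90 min at 30 °C.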
PTHR1 agonist: qHTS for PTHR1 Agonists: Primary Screen; AID 743266, 2014; HEK293 GP2 PTHR1 cells, GloSensor cAMP luminescence, 1 h; actives 0.075% (n = 410,000); Parathyroid hormone/parathyroid hormone-related peptide receptor (Homo sapiens), Q03431; Potency, µM (doses to about 115 µM), for the others: at the highest dose activation, most hits filed as activators; note: nearly all actives have a fitted effect of over 55% in size
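HEK-293-derived GP2 cells expressing PTHR1 and a GloSensor cAMP reporter, 3,000/well, plated overnight, given luciferin plus IBMX (each 0.5 mM as added) for 1 h at 37 °C, then compound for 1 h at 37 °C. Luminescence was read after 15 min at room temperature.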
GLP1R inv ag: qHTS of GLP-1 Receptor Inverse Agonists (Inhibition Mode) | Potency, µM (titrated, usually from 38.3 µM), without a hit: top-dose activity change, negative = inhibition, actives largely listed as inhibitors | actives 1.6% (n = 410,000) | AID 624417, 2012 | HEK293 GLP-1R CRE-luciferase, luminescence, 24 h; GLP-1R form is constitutively active | Glucagon-like peptide 1 receptor (Homo sapiens), P43220; note: % is set by controls: 0 for no effect and ±100 for the full control effect; nearly all actives have a fitted effect of over 55% in size
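Stable HEK293 clone (constitutively active GLP-1R + cAMP-response luciferase); 200 cells/uL plated, 12 h pre-culture, compound 24 hr, 37 deg C/5% CO2; detection reagent 12 min RT; luminescence.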
An asterisk follows results filed as active; i = inactive; ? = inconclusive; . = no result given; [ ] = remark or other dose. Shown are actives, neighbours in structure and some others; about 1.7% of the full set was active somewhere. Calls come from the whole dose curve; as a rule, active = well fitted curve in the direction sought with a large enough effect; inconclusive = small, poorly fitted or top-dose-only effect, or another doubt; inactive = no such curve, though single readings can be large; an effect the other way counts as inactive or inconclusive. Potency is the fitted concentration of half-maximal effect.

SMILES	GLP-1R agonist	HEK293 tox	RGS4 inhibitor	PTHR1 agonist	GLP1R inv ag
CC1(C(=O)Nc2ccc3c(c2)OCO3)CCN1C(=O)Cc1cccc2ccccc12 (stereo not given)	8%	-3%	.	i	-21%
COc1cc(/C=N/Nc2nc(Nc3ccccc3)nc(-n3nc(C)cc3C)n2)cc(OC)c1OC	18%	?	-14%	-20%	?
CN(C)CCCN(C(=O)c1cccs1)c1nc2ccc(F)cc2s1	.	?	-19%	i	-7%
NC(CO)C(=O)NNCc1ccc(O)c(O)c1O (stereo not given)	6%	0%	9.5µM*	-19%	-12%
CC(C)(C)c1csc(NC(=O)c2ccc(Br)o2)n1	1%	0%	-1%	-14%	10µM*
O=C(N[C@@H](Cc1ccccc1)C(=O)N1CCC2(CC1)NCCc1[nH]cnc12)c1cccc(Br)c1	8%	-22%	-2%	i	10µM*
Cc1cccc(OCCSc2nc3ccc(NC(=O)c4cccs4)cc3s2)c1	.	-9%	-33%	-17%	?
Cn1cnnc1Sc1ccc(C(F)(F)F)cc1[N+](=O)[O-]	1%	1%	2%	i	6.3µM*
COc1ccc(C)cc1N(C(=O)c1ccccc1)c1nc2ccccc2s1	-13%	-6%	-29%	i	?
Cc1ccccc1OCC(=O)N1N=C(C(F)(F)F)CC1(O)C(C)(C)C (stereo not given)	-19%	?	-9%[11.4 µM]	i	8.9µM*
Cc1ccc(-n2cc(-c3ccccc3)c3c(NC4CCCC4)ncnc32)cc1	.	-8%	15%	i	2.5µM*
Cc1cccc(N2CCN(CC(=O)Nc3ccc(S(=O)(=O)N4CCOCC4)cc3)CC2)c1C	-4%	1%	-29%	-30%	11µM*
CCOc1ccccc1NC(=O)Cn1c(=O)n(-c2ccccc2)c(=O)c2c1c1cc(C)ccc1n2C	0%	2%	1%	5%	8%
CCOC(=O)c1cc(-c2ccccc2)n(-c2cccc(C(=O)Nc3cccc(SC)c3)c2)c1C	.	-6%	-7%	-37%	3.5µM*
COc1ccc(CNC(=S)N/N=C(\C)c2ccc(OC)cc2)cc1	24%	?	2%	-7%	?
Cc1ccc(C(=O)c2cn(Cc3ccc(F)cc3)c3nc(C)ccc3c2=O)cc1	2%	-16%	?	-36%	-18%
O=C(Nc1noc2ccccc12)c1c(F)cccc1F	.	8%	3%	-38%	?
Cc1ccccc1OCc1nc2ccccc2n1Cc1ccccc1Cl	.	3%	-18%	-1%	3.5µM*
CCc1ccccc1-n1ncc(C(=O)Nc2ccc(OC)cc2)c1C	22%	-23%	-2%[56.9 µM]	-80%	?
O=C(N/N=C/c1ccccc1)c1sccc1OCc1ccc(F)cc1	11%	-20%	28%	-36%[57.5 µM]	8.9µM*
Cc1ccc(-c2c(C(=O)NCCc3ccc(Cl)cc3)oc(=O)c3ccccc23)cc1	-11%	5%	26%	17%	4.5µM*
CCOC(=O)c1cccc(Nc2c3c(nc4ccccc24)CCC3)c1	.	10µM*	15%	-18%	?
CCCCN(C(=O)c1ccc(Cl)cc1)C1CC2CCC(C1)N2C (stereo not given)	-1%	-15%	-3%	-3%	?
CCOc1ccc(N(CC(=O)Nc2ccc(C)c(C)c2)S(=O)(=O)c2c(C)noc2C)cc1	7%	14%	17%	i	10µM*
Cc1ccccc1OCC(=O)Nc1ccc2c(c1)Cc1ccccc1-2	7%	16%	14%	i	41%
COc1cc(NC(=O)NCCn2nnc3cc(S(=O)(=O)N(C)C)ccc32)cc(OC)c1	.	1%	9%	0%	11%
CC[C@@]12C(=O)N(c3cccc(Br)c3)C(=O)N1[C@H](c1ccc(F)cc1)[C@@H]1C(=O)N(C3CCCCC3)C(=O)[C@@H]12	-3%	-31%	-5%	-11%	8.9µM*

Source: PubChem
